Screening data (PubChem)
Compounds with a hit are over-represented: about 2.6% of the library has one in this group of screens.
KCNH2 3.1 inh = qHTS for Inhibitors of KCHN2 3.1: Mutant qHTS; Potassium voltage-gated channel subfamily H member 2, brain isoform KCNH2 3.1 (human); activity change, % (tested at about 1.8 µM); AID 720553, 2013; U2OS KCNH2 3.1, thallium flux FluxOr; active compounds read low; 340,000 compounds, 0.95% hits;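 active = maximum activity change below -70%; inconclusive = maximum activity change from -70% to -50%; inactive = maximum activity change above -50%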;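 also: thallium influx rate constant from kinetic fluorescence after stimulation buffer; % is scaled to controls: 0 for no effect and ±100 for the full control effect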
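FluxOr-based Tl+ influx in U2OS cells transduced with KCNH2 3.1 virus; rate constants normalized to DMSO controls.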
TRPV1 agonist = HTS Assay for Compounds that Act as Agonists of the Vanilloid Receptor 1. TRPV1-expressing cells, Fluo-8 calcium influx, agonist mode. 320,000 compounds, 0.19% hits. activation, % at 8.33 µM. AID 540275, 2011. Transient receptor potential cation channel subfamily V member 1 (Homo sapiens), Q8NER1; in the data active = activation above about 80%; inconclusive = between about 30% and that limit; also: 0% is about no effect
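Cells expressing TRPV1 were dye-loaded with Fluo-8 and read kinetically: 10 s baseline, 3 min after compound (agonist portion), then 2 min after EC20 capsaicin (allosteric enhancer portion). Calcium-bound dye fluorescence at 480/520 nm.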
ClpP mod = qHTS Assay for Activators of ClpP; ATP-dependent Clp protease proteolytic subunit (Bacillus subtilis (strain 168)), P80244; Potency, µM (doses to about 57.5 µM), for the others: at the top dose activity change, negative = active; purified B. subtilis ClpP, FRET peptide cleavage, 20 min; 340,000 compounds, 1.9% hits; active = well fitted falling curve with a large enough effect; inconclusive = small, poorly fitted or top-dose-only effect; inactive = no such curve, though single readings can be large or run the other way; also: potency is read from the fitted curve at half-maximal effect; the source files actives as falling curves though it sought activators and does not explain the sign; nearly all actives have a fitted effect of over 65% in size
Target sequence (P80244 whole entry, looked up): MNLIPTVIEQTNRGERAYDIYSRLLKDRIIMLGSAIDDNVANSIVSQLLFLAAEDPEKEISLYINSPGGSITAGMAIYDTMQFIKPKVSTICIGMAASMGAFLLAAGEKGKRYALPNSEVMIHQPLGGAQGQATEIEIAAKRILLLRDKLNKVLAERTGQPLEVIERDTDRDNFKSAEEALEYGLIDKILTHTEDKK
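Purified B. subtilis ClpP, 10 microg/mL final in Tris/HCl pH8 with KCl, BSA, glycerol and Tween-20, cleaved an Abz/nitrotyrosine-quenched decapeptide. Fluorescence (ex 320, em 430) was read at 0 and 20 min at room temperature. Delta was normalized to 5.8 microM ADEP and DMSO/no-enzyme controls.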
KCNH2 WT inh = qHTS for Inhibitors of KCHN2 3.1: Wildtype qHTS | 340,000 compounds, 0.37% hits | Voltage-gated inwardly rectifying potassium channel KCNH2 (Homo sapiens), Q12809 | activity change, % at 1.84 µM | AID 720551, 2013 | U2OS, BacMam KCNH2, thallium flux FluxOr; active compounds read low;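 active = maximum activity change below -70%; inconclusive = maximum activity change between -70% and -50%; inactive = maximum activity change above -50%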; also: % is scaled to controls: 0 for no effect and ±100 for the full control effect
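U2OS cells were transduced with wild-type KCNH2 virus (2.03 x 10^8 / mL) for 4 h at room temperature, then cultured overnight at 37 C. Thallium flux was read with FluxOr dye. Rate constants were normalized to DMSO controls.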
p53 reactivation = qHTS assay for re-activators of p53 using a Luc reporter | H1299 p53-A138V BP100-luciferase reporter, luminescence, 24 h | Potency, µM (highest dose often 92.2 µM), inactives show at the highest dose activity change, positive = activation, usual class: activators | 320,000 compounds, 0.063% hits | AID 504706, 2011; active = well fitted activation curve with a large enough effect; inconclusive = small, poorly fitted or top-dose-only effect; inactive = no such curve, though single readings can be large or run the other way; also: potency is read from the fitted curve at half-maximal effect; % of control where 0% means no effect; nearly all actives have a fitted effect of over 45% in size
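H1299 (p53-null), stable ts p53-A138V + BP100-Luc; 1000 cells/well, Opti-MEM/10% FBS; cpd 4 pt, 1:5; 24 h, 37 deg C, 5% CO2; detection reagent 10 min RT; luminescence.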
TRPV1 potentiator = HTS Assay for Compounds that Act as Potentiators of the Vanilloid Receptor 1; Transient receptor potential cation channel subfamily V member 1 (Homo sapiens), Q8NER1; TRPV1-expressing cells, Fluo-8 calcium influx, capsaicin EC20 potentiation; potentiation, % at 8.33 µM; 320,000 compounds, 0.02% hits; AID 540277, 2011; in the data active = potentiation above about 80%; inconclusive = between about 30% and that limit; also: 0% is about no effect
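Fluo-8 calcium influx in TRPV1-expressing cells, kinetic read (ex 480/em 520 nm). Compound added and read 3 min for agonist activity, followed by capsaicin at EC20 final and 2 min further read for enhancement.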
* marks the source's active call; other numbers are inactive results; i = inactive; ? = inconclusive; . = not tested or not shown.

SMILES | KCNH2 3.1 inh | TRPV1 agonist | ClpP mod | KCNH2 WT inh | p53 reactivation | TRPV1 potentiator
O=C(Nc1cccc(Oc2ccccc2)c1)C1Cc2c(-c3ccccc3)ccnc2O1 (configuration not stated) | . | . | -15% | . | . | .
COc1cccc2c1C(=O)/C(=C\c1ccc(N(C)C)cc1)C2 | . | . | 0% | . | . | .
CCOc1ccc(NC(=O)C2Cc3ccccc3N2C(=O)c2ccccc2)cc1 (configuration not stated) | . | . | 7% | . | . | .
COc1ccccc1N1CCN(CCN2C(=O)C3CCCCN3C2=O)CC1 (configuration not stated) | 17 | -1 | 32µM* | 54 | -8% | -4
CCOC(=O)/C(C#N)=C/c1c(N2CCN(c3ccc(OC)cc3)CC2)nc2c(C)cccn2c1=O | -16 | -2 | 32µM* | -1 | -2% | 6
COCCn1c(SCC(=O)Nc2sc(C)c(C)c2C#N)nnc1C(C)C | -195* | 0 | -2% | -2 | 4% | 7
O=C(CN1C(=O)CC(c2ccc(F)cc2)=Nc2ccccc21)NCc1ccccc1Cl | . | . | 0% | . | . | .
N#Cc1c(N)n(CCc2ccc(F)cc2)c2nc3ccccc3nc12 | -7 | 4 | 32µM* | -5 | 1% | 5
NC1C(N)C(N)C1N (configuration not stated) | . | . | -1% | . | . | .
Cc1nn(-c2ccccc2)c2sc(C(=O)OCn3nnc4ccccc4c3=O)cc12 | 11 | -3 | 10µM* | -14 | 0% | -6
O=C1CCCN1CCC(=O)N1CCCC(Nc2ccc(F)c(F)c2)C1 (configuration not stated) | 14 | -1 | . | 2 | 9% | -7
COc1ccc2[nH]c(=O)c(C(c3nnnn3CC3CCCO3)N3CCc4ccccc4C3)cc2c1 (configuration not stated) | 5 | 9 | 32µM* | -11 | -5% | 3
CC(C)Oc1ccc(CNC(=O)Cn2c(-c3cccs3)cc3ccccc32)cc1 | . | . | 35µM* | . | . | .
CSc1ccccc1NC(=O)CN(C)CC(=O)Nc1cc(C)ccc1C | -76* | 8 | . | i | 18% | -1
COc1ccccc1NC(=O)N1CCN(c2ccccn2)CC1 | 1 | 13 | 4% | -19 | -1% | -2
CCCCOc1ccc(C(=O)Nc2ccncc2)cc1 | -3 | 93* | -15% | 8 | -8% | -7
CCOC(=O)CNC(=O)N1CCc2cc(S(=O)(=O)N3CCC(C)CC3)ccc21 | . | . | -4% | . | . | .
FC(F)(F)c1cc(Cl)c2nc(-c3ccccc3)c(Cc3cccc(Cl)c3)n2c1 | . | . | -9% | . | . | .
Cc1cccc(/C=N/n2c(-c3ccncc3)n[nH]c2=S)c1 | -70* | 2 | -4% | -3 | 7% | ?
CCCN1CCN(C(c2cc3cc(OCC)ccc3[nH]c2=O)c2nnnn2C2CCCCC2)CC1 (configuration not stated) | -32 | 16 | 28µM* | 40 | 6% | -12
O=C(c1ccc(CN2CCc3ccccc3C2)cc1)N1CCN(c2ccccc2)CC1 | 5 | ? | 32µM* | 39 | -1% | -15
COc1ccc(C(=O)c2c(N)c(C(=O)Nc3cccc(OC)c3)c3ccccn23)cc1 | . | . | 4% | . | . | .
COCCNc1ncnc2c1cnn2-c1ccc(Cl)cc1 | 6 | 13 | 22µM* | 0 | . | -8
COC(=O)c1ccccc1NC(=O)N1CCN(C(=O)c2ccco2)CC1 | -16 | -2 | 22µM* | 7 | -5% | 27
O=c1c(Cl)c(N2CCOCC2)cnn1-c1ncc(C(F)(F)F)cc1Cl | 6 | 2 | . | 0 | 0% | -2
